Laboratory results: PubChem BioAssay (NCATS)
Inconclusive results are not listed. Activity calls are given as the source filed them. Unless noted, the call rests on the fitted dose curve.

What was measured:
[1] = qHTS for Inhibitors of the Functional Ribonucleoprotein Complex (vRNP) of Lassa (LASV) Arenavirus: LASV Primary Screen - GLuc reporter signal (AID 1347082; calls by dose curve; tested in HEK293 reporter line; further: nearly all actives have a fitted effect of over 60% in size)
[2] = qHTS for Inhibitors of the Functional Ribonucleoprotein Complex (vRNP) of Lassa (LASV) Arenavirus: Viability assay - alamar blue signal for LASV Primary Screen (AID 1347083; calls by dose curve; tested in HEK293 reporter line; further: nearly all actives have a fitted effect of over 80% in size)
[3] = qHTS for Inhibitors of the Functional Ribonucleoprotein Complex (vRNP) of Lymphocytic Choriomeningitis Arenaviruses (LCMV): Viability assay - alamar blue signal for LCMV Primary Screen (AID 1347085; calls by dose curve; tested in HEK293 reporter line; further: nearly all actives have a fitted effect of over 80% in size)
[4] = biological target: Nucleoprotein (Lymphocytic choriomeningitis virus (strain Armstrong)) (UniProt P09992); experiment: qHTS for Inhibitors of the Functional Ribonucleoprotein Complex (vRNP) of Lymphocytic Choriomeningitis Arenaviruses (LCMV): LCMV Primary Screen - GLuc reporter signal (AID 1347086); further: nearly all actives have a fitted effect of over 70% in size
Nucleoprotein (Lymphocytic choriomeningitis virus (strain Armstrong)), sequence (P09992 whole entry, looked up): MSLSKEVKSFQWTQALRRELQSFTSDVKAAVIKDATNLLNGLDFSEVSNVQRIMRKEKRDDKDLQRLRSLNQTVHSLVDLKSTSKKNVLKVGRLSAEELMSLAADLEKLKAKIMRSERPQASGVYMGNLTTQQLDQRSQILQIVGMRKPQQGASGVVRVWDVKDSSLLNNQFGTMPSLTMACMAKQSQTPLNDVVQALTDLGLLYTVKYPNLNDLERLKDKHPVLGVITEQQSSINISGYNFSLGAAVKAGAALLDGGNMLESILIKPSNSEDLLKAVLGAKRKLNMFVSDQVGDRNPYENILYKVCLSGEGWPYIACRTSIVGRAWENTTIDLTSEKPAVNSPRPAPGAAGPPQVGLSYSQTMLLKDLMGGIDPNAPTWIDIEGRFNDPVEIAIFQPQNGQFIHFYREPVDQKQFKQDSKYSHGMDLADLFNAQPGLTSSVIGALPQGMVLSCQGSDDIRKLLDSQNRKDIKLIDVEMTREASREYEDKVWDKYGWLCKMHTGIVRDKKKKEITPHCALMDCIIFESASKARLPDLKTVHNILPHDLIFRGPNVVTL

Measured: Potency
Further: series mostly up to about 57 µM.

OCCc1ccccc1
inactive: [1] | [2] | [3] | [4]

COc1cc(-c2ccc(=O)[nH]n2)ccc1OC(F)F
inactive: [1] | [2] | [3] | [4]

CN1CCC[C@@H]1c1cccnc1
inactive: [1] | [2] | [3] | [4]

CNCc1ccccc1
inactive: [1] | [2] | [3] | [4]

CC(C)C(=O)c1c(C(C)C)nn2ccccc12
inactive: [1] | [2] | [3] | [4]

CC(C)(C)NC[C@H](O)COc1cccc2c1CCCC2=O
inactive: [1] | [2] | [3] | [4]

CC(C(=O)O)c1cccc(Oc2ccccc2)c1 (stereo not drawn)
inactive: [1] | [2] | [3] | [4]

CC(=O)OCC[N+](C)(C)C
inactive: [1] | [2] | [3] | [4]

C/C(=C(\CCO)SS/C(CCO)=C(\C)N(C=O)Cc1cnc(C)nc1N)N(C=O)Cc1cnc(C)nc1N
inactive: [1] | [2] | [3] | [4]

C[C@H]1O[C@@H](n2cc(F)c(=O)[nH]c2=O)[C@H](O)[C@@H]1O
inactive: [1] | [2] | [3] | [4]

COc1cc(O)cc(O)c1
inactive: [1] | [2] | [3] | [4]

O=C(N[C@H](CO)[C@H](O)c1ccc([N+](=O)[O-])cc1)C(Cl)Cl
inactive: [1] | [2] | [3] | [4]

O=C(NCN1CCOCC1)c1cnccn1
inactive: [1] | [2] | [3] | [4]

CC(C)=CCC[C@@](C)(O)[C@H]1CC=C(C)CC1
inactive: [1] | [2] | [3] | [4]

CC(=O)OCC1=C(C(=O)O)N2C(=O)[C@@H](NC(=O)Cc3cccs3)[C@H]2SC1
inactive: [1] | [2] | [3] | [4]

CNC[C@H](O)c1cccc(O)c1
inactive: [1] | [2] | [3] | [4]

CC(C)=CCC/C(C)=C/CO
inactive: [1] | [2] | [3] | [4]

CC=CC1=C(C(=O)O)N2C(=O)[C@H](NC(=O)[C@H](N)c3ccc(O)cc3)[C@@H]2SC1
inactive: [1] | [2] | [3] | [4]

COc1cc2c(Nc3ccc(Br)cc3F)ncnc2cc1OCC1CCN(C)CC1
inactive: [1] | [2] | [3] | [4]

C[C@]12C=CC(=O)C=C1CC[C@@H]1[C@@H]2[C@@H](O)C[C@@]2(C)[C@H]1CC[C@]2(O)C(=O)CO
inactive: [1] | [2] | [3] | [4]

Cc1ccc(C(C)C)cc2c(C)ccc1-2
inactive: [1] | [2] | [3] | [4]

O=C(C1CCCCC1)N1CC(=O)N2CCCc3ccccc3C2C1 (stereo not drawn)
inactive: [1] | [2] | [3] | [4]

O=C(O)c1ccc(S(=O)(=O)N(Cl)Cl)cc1
inactive: [1] | [2] | [3] | [4]

COc1c2occc2c(OC)c2c(=O)cc(C)oc12
inactive: [1] | [2] | [3] | [4]

CN1C(C(=O)Nc2ccccn2)=C(O)c2sccc2S1(=O)=O
inactive: [1] | [2] | [3] | [4]

CCn1nc(C(=O)O)c(=O)c2cc3c(cc21)OCO3
inactive: [1] | [2] | [3] | [4]

Cc1c(C(=O)O)c(O)cc2c1C(=O)c1c(O)c([C@@H]3O[C@H](CO)[C@@H](O)[C@H](O)[C@H]3O)c(O)c(O)c1C2=O
inactive: [1] | [2] | [3] | [4]

CC(C)C(=O)Nc1cccc(C(F)(F)F)c1
inactive: [1] | [2] | [3] | [4]

CC1(C)O[C@@H]2C[C@H]3[C@@H]4C[C@H](F)C5=CC(=O)C=C[C@]5(C)[C@@]4(F)[C@@H](O)C[C@]3(C)[C@]2(C(=O)CO)O1
inactive: [1] | [2] | [3] | [4]

CC(C)OP(=O)(CP(=O)(OC(C)C)OC(C)C)OC(C)C
inactive: [1] | [2] | [3] | [4]

CCC(=O)c1c(O)cc(O)cc1O
inactive: [1] | [2] | [3] | [4]

NCCS(=O)(=O)O
inactive: [1] | [2] | [3] | [4]

CCCC(O)C(CC)CO (stereo not drawn)
inactive: [1] | [2] | [3] | [4]

CCCCCCCCCCCCCCCC(=O)OC(C)C
inactive: [1] | [2] | [3] | [4]

OC1(c2ccccc2)CCNCC1
inactive: [1] | [2] | [3] | [4]

COc1cc(C(=O)N2CCOCC2)cc(OC)c1OC
inactive: [1] | [2] | [3] | [4]

CC(=O)c1ccc(OCC(=O)N2CCCCC2)cc1
inactive: [1] | [2] | [3] | [4]
